# Laboratory results: PubChem BioAssay
# A number with no mark means an inactive call. The list shows a part of the results. Activity calls are given as the source filed them.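 How the source made its calls, unless noted: active means mean inhibition above 46.68%, the untreated control wells mean plus 3 SD; inactive means the rest.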
# Legend:
# [1] = target: Nuclear receptor coactivator 1 (Homo sapiens) (UniProt Q15788); test: SRC1 coactivator transcriptional activity inhibitors, confirmation, cell-based, luminescence, quadruplicate (AID 588820); conditions: HEK293 GAL4-SRC1 luciferase reporter, at 3.6 µM, stronger effect = higher value;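 further: 0% = DMSO wells and 100% = gossypol 36 µM treated wells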
# [2] = VP16 transactivation inhibitors, counter-screen for SRC1 inhibitor project, cell-based, luminescence, high throughput (AID 588824; in the data active means inhibition above about 25%); conditions: cell-based VP16 transactivation luciferase luminescence; at 3.6 µM; stronger effect = higher value
# [3] = StAR promoter reporter inhibitors, counter-screen for LRH-1 inverse agonist project, cell-based, luminescence, high throughput (AID 651611; in the data active means inhibition above about 28%); conditions: StAR promoter luciferase reporter counterscreen, at 3.6 µM, stronger effect = higher value
# [4] = target: Nuclear receptor subfamily 5 group A member 2 (Homo sapiens) (UniProt O00482); test: LRH-1 (NR5A2) inverse agonists, retest, confirmation, cell-based, luminescence (AID 651613; in the data active means inhibition above about 42%;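 further: HEK293T cells co-transfected with LRH-1 and StAR promoter luciferase reporter; 0% = vehicle wells and 100% = parental cells lacking receptor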); conditions: cell-based LRH-1 luciferase reporter, inverse agonism; at 3.6 µM; stronger effect = higher value
# [5] = target: Steroidogenic factor 1 (Homo sapiens) (UniProt Q13285); test: SF1 (NR5A1) inverse agonists, counter-screen for LRH-1 inverse agonist project, cell-based, luminescence, high throughput (AID 651614; in the data active means inhibition above about 44%;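 further: cells cotransfected with StAR promoter reporter and SF1 expression vector; 0% = vehicle on cells with receptor and 100% = vehicle on cells lacking receptor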); conditions: cell-based SF1 luciferase reporter, at 3.6 µM, stronger effect = higher value
# [6] = VP16 transactivation reporter inhibitors, counter-screen for LRH-1 inverse agonist project, cell-based, luminescence, high throughput (AID 651615; in the data active means inhibition above about 33%); conditions: Gal4-VP16 luciferase reporter cells, at 3.6 µM, stronger effect = higher value
# [7] = target: Photoreceptor-specific nuclear receptor (Homo sapiens) (UniProt Q9Y5X4); test: NR2E3 agonist confirmation in cells, cell-based, luminescence, CHO-S two-hybrid (AID 624378;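 active means average inhibition above a cutoff equal to the mean inhibition of all tested compounds plus one SD, cut at about 70% in these data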;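 further: 0% = DMSO in NR2E3 cells and 100% = DMSO in cells lacking NR2E3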); conditions: CHO-S mammalian two-hybrid NR2E3-NCOR, luciferase luminescence; at 3.98 µM; stronger effect = higher value
# [8] = GAL4-VP16 reporter modulators, confirmation, counter-screen for NR2E3 agonist project, cell-based, luminescence, CHO-S, high throughput (AID 624379;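 active means mean inhibition above a cutoff equal to the average over all tested compounds plus one standard deviation, cut at about 70% in these data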;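 further: luciferase from a UAS reporter driven by GAL4-VP16 transactivation; 0% = DMSO with VP16-transfected cells and 100% = DMSO with cells lacking VP16; higher means less reporter light so more repression of VP16 activity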); conditions: CHO-S GAL4-VP16 luciferase reporter, at 3.98 µM, stronger effect = higher value
# [9] = Gal4-VP16 luciferase reporter inhibitors, counter-screen for COUP-TFII antagonist project, cell-based, luminescence, HEK293 (AID 687007; in the data active means inhibition above about 13%); conditions: at 8.5 µM, stronger effect = higher value
# [10] = target: COUP transcription factor 2 (Homo sapiens) (UniProt P24468); test: NR2F2 transcriptional activity inhibitors, confirmation, cell-based, luciferase reporter, HEK293, triplicate (AID 687008;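 active means mean inhibition over three repeats above a set limit taken from the earlier primary screen, cut at about 38% in these data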;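 further: 100% = cells given the luciferase reporter alone without the COUP-TF2 vector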); conditions: HEK293 NGFI-A luciferase reporter, luminescence; at 8.5 µM; stronger effect = higher value
# COUP transcription factor 2 (Homo sapiens), sequence (P24468 whole entry, looked up): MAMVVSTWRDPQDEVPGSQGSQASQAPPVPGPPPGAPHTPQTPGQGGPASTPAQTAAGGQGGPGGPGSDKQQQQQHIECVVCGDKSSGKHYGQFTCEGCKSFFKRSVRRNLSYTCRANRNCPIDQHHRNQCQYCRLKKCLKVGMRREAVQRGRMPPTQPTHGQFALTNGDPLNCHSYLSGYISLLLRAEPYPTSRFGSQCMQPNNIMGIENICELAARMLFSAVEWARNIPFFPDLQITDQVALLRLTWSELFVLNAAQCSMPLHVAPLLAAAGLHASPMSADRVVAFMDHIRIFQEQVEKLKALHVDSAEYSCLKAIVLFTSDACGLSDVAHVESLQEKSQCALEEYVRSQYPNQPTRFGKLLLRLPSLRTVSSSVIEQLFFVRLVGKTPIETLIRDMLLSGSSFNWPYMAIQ
# Nuclear receptor coactivator 1 (Homo sapiens), sequence (Q15788 whole entry, looked up, the tested form may be a part): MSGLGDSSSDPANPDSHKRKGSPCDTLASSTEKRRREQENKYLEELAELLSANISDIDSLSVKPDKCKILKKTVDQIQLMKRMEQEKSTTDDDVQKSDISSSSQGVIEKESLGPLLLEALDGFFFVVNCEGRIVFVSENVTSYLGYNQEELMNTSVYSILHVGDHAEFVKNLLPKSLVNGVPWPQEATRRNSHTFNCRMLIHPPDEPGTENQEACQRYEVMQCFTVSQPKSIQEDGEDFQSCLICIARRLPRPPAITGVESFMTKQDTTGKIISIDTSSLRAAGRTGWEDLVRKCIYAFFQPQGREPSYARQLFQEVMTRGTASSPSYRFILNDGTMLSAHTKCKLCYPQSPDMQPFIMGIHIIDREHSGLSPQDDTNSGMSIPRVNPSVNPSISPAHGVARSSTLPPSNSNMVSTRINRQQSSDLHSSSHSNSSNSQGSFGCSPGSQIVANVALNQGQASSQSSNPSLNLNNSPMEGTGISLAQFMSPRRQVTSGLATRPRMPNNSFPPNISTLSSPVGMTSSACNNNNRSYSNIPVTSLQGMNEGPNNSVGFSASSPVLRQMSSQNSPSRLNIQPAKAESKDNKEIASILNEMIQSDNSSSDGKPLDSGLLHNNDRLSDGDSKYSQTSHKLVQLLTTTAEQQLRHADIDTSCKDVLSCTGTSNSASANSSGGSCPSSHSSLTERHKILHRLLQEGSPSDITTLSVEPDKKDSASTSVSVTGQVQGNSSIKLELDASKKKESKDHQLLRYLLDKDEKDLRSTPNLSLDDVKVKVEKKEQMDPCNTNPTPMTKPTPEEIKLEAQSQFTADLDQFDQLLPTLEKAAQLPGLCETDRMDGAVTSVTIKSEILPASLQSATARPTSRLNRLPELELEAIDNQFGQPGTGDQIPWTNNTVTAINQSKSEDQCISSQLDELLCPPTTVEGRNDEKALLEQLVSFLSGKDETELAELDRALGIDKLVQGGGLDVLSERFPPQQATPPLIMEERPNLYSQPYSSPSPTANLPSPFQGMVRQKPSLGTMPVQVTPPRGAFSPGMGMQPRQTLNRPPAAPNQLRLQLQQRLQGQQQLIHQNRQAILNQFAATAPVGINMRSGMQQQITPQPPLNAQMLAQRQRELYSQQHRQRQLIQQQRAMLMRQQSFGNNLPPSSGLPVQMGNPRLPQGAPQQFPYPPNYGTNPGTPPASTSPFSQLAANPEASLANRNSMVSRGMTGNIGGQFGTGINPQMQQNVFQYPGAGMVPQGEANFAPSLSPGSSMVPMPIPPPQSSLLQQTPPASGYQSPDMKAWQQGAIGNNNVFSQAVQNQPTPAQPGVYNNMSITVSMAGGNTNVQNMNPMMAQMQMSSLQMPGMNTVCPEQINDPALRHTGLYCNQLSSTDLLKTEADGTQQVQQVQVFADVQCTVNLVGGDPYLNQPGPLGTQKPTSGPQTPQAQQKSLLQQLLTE
# Steroidogenic factor 1 (Homo sapiens), sequence (Q13285 whole entry, looked up, the tested form may be a part): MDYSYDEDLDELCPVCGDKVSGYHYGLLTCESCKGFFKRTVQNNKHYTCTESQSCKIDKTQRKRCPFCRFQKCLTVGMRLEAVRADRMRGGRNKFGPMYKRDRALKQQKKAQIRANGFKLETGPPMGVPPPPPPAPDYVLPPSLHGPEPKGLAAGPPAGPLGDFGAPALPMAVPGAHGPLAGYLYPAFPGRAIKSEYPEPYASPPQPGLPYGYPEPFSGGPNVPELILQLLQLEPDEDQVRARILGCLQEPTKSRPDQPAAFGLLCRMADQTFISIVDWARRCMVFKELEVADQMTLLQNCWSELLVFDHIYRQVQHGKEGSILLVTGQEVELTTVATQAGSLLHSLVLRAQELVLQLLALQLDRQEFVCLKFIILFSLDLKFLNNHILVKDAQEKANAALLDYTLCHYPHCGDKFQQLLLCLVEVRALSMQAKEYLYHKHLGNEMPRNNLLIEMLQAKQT
# Nuclear receptor subfamily 5 group A member 2 (Homo sapiens), sequence (O00482 whole entry, looked up): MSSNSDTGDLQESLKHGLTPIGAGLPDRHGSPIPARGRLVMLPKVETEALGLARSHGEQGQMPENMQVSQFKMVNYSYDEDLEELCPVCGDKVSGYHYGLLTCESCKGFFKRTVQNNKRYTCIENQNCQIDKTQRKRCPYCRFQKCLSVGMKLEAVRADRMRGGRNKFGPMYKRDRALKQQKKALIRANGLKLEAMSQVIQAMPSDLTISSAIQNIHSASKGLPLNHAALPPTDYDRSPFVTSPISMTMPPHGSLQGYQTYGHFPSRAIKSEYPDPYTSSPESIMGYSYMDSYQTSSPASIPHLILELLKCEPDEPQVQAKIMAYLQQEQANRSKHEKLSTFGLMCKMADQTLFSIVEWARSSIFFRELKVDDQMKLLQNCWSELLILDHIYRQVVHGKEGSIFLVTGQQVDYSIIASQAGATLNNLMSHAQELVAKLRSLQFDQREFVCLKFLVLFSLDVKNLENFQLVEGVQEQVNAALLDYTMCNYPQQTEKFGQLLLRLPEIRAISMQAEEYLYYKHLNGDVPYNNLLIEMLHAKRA
# Photoreceptor-specific nuclear receptor (Homo sapiens), sequence (Q9Y5X4 whole entry, looked up, the tested form may be a part): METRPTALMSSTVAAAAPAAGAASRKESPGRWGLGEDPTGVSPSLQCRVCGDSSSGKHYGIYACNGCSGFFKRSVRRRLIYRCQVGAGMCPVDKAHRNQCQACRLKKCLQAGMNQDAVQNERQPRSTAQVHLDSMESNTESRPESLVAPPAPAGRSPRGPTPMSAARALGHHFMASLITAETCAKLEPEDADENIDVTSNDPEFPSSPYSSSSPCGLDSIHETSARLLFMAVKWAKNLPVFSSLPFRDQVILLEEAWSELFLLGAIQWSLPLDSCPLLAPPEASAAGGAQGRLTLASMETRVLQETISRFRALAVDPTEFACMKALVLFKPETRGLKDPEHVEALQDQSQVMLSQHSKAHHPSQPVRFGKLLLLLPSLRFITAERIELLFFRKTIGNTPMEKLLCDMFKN
smiles,measurement,setting,value
COc1ccc2sc3c(=O)[nH]c4ccccc4c3c2c1,inhibition,[1],55% (active)
same,inhibition,[2],41.4% (active)
COc1ccc(-c2csc(NC(=O)c3ccccc3NS(=O)(=O)c3ccc(C)cc3)n2)cc1,inhibition,[1],19.3%
same,inhibition,[2],30.8% (active)
CCOc1ccc(NC(=O)c2ccc(CN3CCc4ccccc4C3)cc2)cc1,inhibition,[1],-25.7%
same,inhibition,[2],36.5% (active)
CCN(CC)c1ccc(NC(=O)CSc2n[nH]c(-c3ccco3)n2)cc1,inhibition,[1],-8.8%
same,inhibition,[2],-1.86%
CS(=O)(=O)c1ccc(C(=O)OCC(=O)NC(=O)Cc2ccccc2)cc1,inhibition,[1],-5.88%
same,inhibition,[2],-3.13%
COc1ccc(CNC(=O)c2cccc(S(=O)(=O)N3CCCCC3)c2)cc1OC,inhibition,[1],-20.1%
same,inhibition,[2],30.6% (active)
CC(=O)c1cccc(NC(=O)COc2cc3oc(=O)c(CC(C)O)c(C)c3cc2Cl)c1 (stereo not drawn),inhibition,[1],28.4%
same,inhibition,[2],22%
CCCCCC(=O)N1CCN(S(=O)(=O)c2ccc3c(c2)OCCO3)CC1,inhibition,[1],-2.33%
same,inhibition,[2],-1.65%
Cc1ccccc1C(=O)/C(C#N)=N/Nc1c(C)n(C)n(-c2ccccc2)c1=O,inhibition,[1],34.3%
same,inhibition,[2],21.1%
COc1cccc(NC2=NC3(CCCCC3)N=C(N)N2)c1,inhibition,[1],-9.2%
same,inhibition,[2],9.05%
CCOc1ccc(CCNC(=O)CSCc2ccc(C)cc2)cc1OCC,inhibition,[1],-18.5%
same,inhibition,[2],-1.5%
COc1ccc(C(=O)NCCN(C)C)c2nc3ccccc3cc12,inhibition,[1],20.7%
same,inhibition,[2],39.4% (active)
same,inhibition,[3],63.9% (active)
same,inhibition,[4],77.7% (active)
same,inhibition,[5],60% (active)
same,inhibition,[6],65.3% (active)
NS(=O)(=O)c1ccc(NC(=O)c2cccc3cc4ccccc4nc23)cc1,inhibition,[1],-13.3%
same,inhibition,[2],9.91%
COc1cc2c(cc1OC)C(NC(=O)C(F)(F)F)CNC2=O (stereo not drawn),inhibition,[1],45.5%
same,inhibition,[2],22.3%
Fc1ccc(NC(=S)N2CCCN(c3ccc(C(F)(F)F)cn3)CC2)c(F)c1,inhibition,[1],-32.2%
same,inhibition,[2],36.5% (active)
same,inhibition,[3],26.6%
same,inhibition,[4],57.6% (active)
same,inhibition,[5],57.8% (active)
same,inhibition,[6],51.6% (active)
CN(C(=O)c1cccc(NC(=O)Cc2ccc(NC(=O)C3CCCN(C(=O)CCc4ccccc4)C3)cc2)c1)C1CCCCC1 (stereo not drawn),inhibition,[1],6.53%
same,inhibition,[2],28% (active)
same,inhibition,[3],24.3%
same,inhibition,[4],49.4% (active)
same,inhibition,[5],48.5% (active)
same,inhibition,[6],45.2% (active)
CC1(c2ccc3ccccc3c2)NC(=O)N(CC(=O)N2CCN(Cc3ccccc3)CC2)C1=O (stereo not drawn),inhibition,[1],-20.6%
same,inhibition,[2],37.1% (active)
same,inhibition,[3],12.2%
same,inhibition,[4],55.8% (active)
same,inhibition,[5],58% (active)
same,inhibition,[6],48.8% (active)
COc1ccc(Cc2nnc(SCC(=O)Nc3ccc(C)c(Cl)c3)[nH]c2=O)cc1,inhibition,[1],6.82%
same,inhibition,[2],7.22%
COc1ccc(-c2coc3c(C(=O)NCc4ccc(OC)c(OC)c4)cccc23)c(C)c1,inhibition,[1],-32%
same,inhibition,[2],41.2% (active)
same,inhibition,[3],28% (active)
same,inhibition,[4],80.8% (active)
same,inhibition,[5],49% (active)
same,inhibition,[6],57.8% (active)
COc1ccc(C(=O)c2c(C)c3ccccc3n2CC(O)CNC(C)C)cc1 (stereo not drawn),inhibition,[1],-15.4%
same,inhibition,[2],-0.38%
O=C(CSc1nnc(Cn2nnc3ccccc32)o1)N(Cc1ccc(F)cc1)c1ccccc1,inhibition,[1],-0.43%
same,inhibition,[2],38.8% (active)
same,inhibition,[3],24.2%
same,inhibition,[4],63% (active)
same,inhibition,[5],56.7% (active)
same,inhibition,[6],56.9% (active)
COc1ccc(OC)c(C2=NS(=O)(=O)N(C)C(C(=O)Nc3ccc(F)cc3F)=C2)c1,inhibition,[1],-0.3%
same,inhibition,[2],4.07%
C#Cc1ccc(NC(=O)C2(C)CCN2C(=O)Cc2ccc(-c3ccccc3)cc2)cc1 (stereo not drawn),inhibition,[1],12.8%
same,inhibition,[2],36.2% (active)
same,inhibition,[7],50.6%
same,inhibition,[8],52.9%
same,inhibition,[9],6.08%
same,inhibition,[10],44.2% (active)
COc1ccc(OC)c(/C=C2\NC(=O)NC2=O)c1,inhibition,[1],29.5%
same,inhibition,[2],15.5%
COc1cc2c(oc(=O)c3cc(C)cc(OC)c32)c2c(C3OC(C)C(O)C(C)(O)C3O)ccc(O)c12 (stereo not drawn),inhibition,[1],-62.6%
same,inhibition,[2],64.9% (active)
same,inhibition,[3],50.6% (active)
same,inhibition,[4],93.8% (active)
same,inhibition,[5],75.5% (active)
same,inhibition,[6],94% (active)
COc1ccc(NC(=O)C2Cc3c(-c4ccc5c(c4)OCO5)ccnc3O2)cc1OC (stereo not drawn),inhibition,[1],0.9%
same,inhibition,[2],34% (active)
same,inhibition,[3],27.9% (active)
same,inhibition,[4],53.5% (active)
same,inhibition,[5],61.1% (active)
same,inhibition,[6],43.5% (active)
